Measured values: PubChem BioAssay (NCI)
Compounds without any hit were thinned out: in the full panel of roughly 79,000, 15% have a hit. A number with no mark means an inactive call. The source made the active and inactive calls. Cut-off read from the data, not from the text of the source: active = growth inhibition above about 70%; inactive = the rest.

What was measured:
[1] = NCI Yeast Anticancer Drug Screen. Data for the rad50 strain (AID 155);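 note: 0% = growth of vehicle-only cultures of the same strain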; details: S. cerevisiae rad50 strain growth inhibition, active compounds read high
In short: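 Readout: growth inhibition relative to vehicle-treated cultures. Compound exposure was carried out in a genetically defined yeast strain deficient in DNA damage repair.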

[2] = NCI Yeast Anticancer Drug Screen. Data for the mec2-1 strain (AID 157); details: S. cerevisiae mec2-1 strain, active compounds read high
In short: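 Readout is yeast growth inhibition, normalised to vehicle-treated controls, in the mec2-1 strain exposed to compound.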

[3] = NCI Yeast Anticancer Drug Screen. Data for the sgs1 mgt1 strain (AID 161);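 note: 0% = growth of cultures given vehicle only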; details: S. cerevisiae sgs1 mgt1 strain, active compounds read high
In short: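 Yeast cells carrying a defined DNA-repair defect were exposed to test compounds. Growth inhibition was measured relative to vehicle-treated controls.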

[4] = NCI Yeast Anticancer Drug Screen. Data for the cln2 rad14 strain (AID 165);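 note: 0% = growth equal to vehicle treated cultures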; details: S. cerevisiae cln2 rad14 strain, active compounds read high
In short: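 Relative to vehicle controls, growth inhibition of compound-treated cln2 rad14 yeast was recorded.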

[5] = NCI Yeast Anticancer Drug Screen. Data for the bub3 strain (AID 167); details: S. cerevisiae bub3 mutant strain, active compounds read high
In short: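 Readout: yeast growth inhibition, expressed relative to vehicle-only wells. The test organism is a mutant strain from a panel with lesions in DNA repair or checkpoint genes.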

[6] = NCI Yeast Anticancer Drug Screen. Data for the mlh1 rad18 strain (AID 175); details: S. cerevisiae mlh1 rad18 strain growth inhibition, active compounds read high
In short: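 Test agents were incubated with a yeast strain of defined genotype (DNA damage repair defect). Inhibition of growth was derived by comparison with vehicle-exposed cultures.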

[7] = at 5.0 µM (retest, dose inferred, filed as 0.5)
[8] = at 50.0 µM (retest, dose inferred, filed as 5.0)

| SMILES | growth inhibition [1, 7] | growth inhibition [1, 8] | growth inhibition ([1]; at 50.0 µM) | growth inhibition [2, 7] | growth inhibition [2, 8] | growth inhibition ([2]; at 50.0 µM) | growth inhibition [3, 7] | growth inhibition [3, 8] | growth inhibition ([3]; at 50.0 µM) | growth inhibition [4, 7] | growth inhibition [4, 8] | growth inhibition ([4]; at 50.0 µM) | growth inhibition [5, 7] | growth inhibition [5, 8] | growth inhibition ([5]; at 50.0 µM) | growth inhibition [6, 7] | growth inhibition [6, 8] | growth inhibition ([6]; at 50.0 µM) |
| --- | --- | --- | --- | --- | --- | --- | --- | --- | --- | --- | --- | --- | --- | --- | --- | --- | --- | --- |
| C/C(=N\NC(=S)N(C)CCN(C)C(=S)N/N=C(\C)c1ccccn1)c1ccccn1 | -8% | 99% (active) | 97.5% (active) | -5% | 99% (active) | 97.2% (active) | -3% | 99% (active) | 97.8% (active) | 4% | 99% (active) | 95.8% (active) | -10% | 99% (active) | 97% (active) | 20% | 99% (active) | 96.7% (active) |
| O=C(Nc1ccccc1)Oc1c(Cl)c(Cl)c(Cl)c(Cl)c1Cl | 19% | 98% (active) | 58.4% | 13% | 99% (active) | 45.8% | 26% | 99% (active) | 55.7% | 3% | 99% (active) | -20.8% | -2% | 99% (active) | 54.4% | 6% | 98% (active) | 68.7% |
| CC(C)C(=O)OCC(C)(C)C1OCC(C)(C)C(C(C)C)O1 (stereo not given) | 11% | -9% | -5.55% | 97% (active) | 5% | -3.85% | 12% | 3% | -1.55% | -19% | -6% | 9% | 98% (active) | 0% | 1.15% | 88% (active) | -13% | 4.85% |
| NC(=S)N/N=C/c1ccc(Cl)s1 | -5% | 80% (active) | 87.2% (active) | -8% | 29% | 47.5% | -5% | 36% | 67.6% | -17% | 9% | 11.7% | -5% | 62% | 57.5% | -6% | 44% | 87% (active) |
| CCN(C(=O)O)c1ccc(/C=C/c2ccnc3ccccc23)cc1 | 4% | 94% (active) | 2.4% | -16% | 96% (active) | -17.9% | 5% | 96% (active) | 40.1% | -26% | 91% (active) | -0.1% | -17% | 95% (active) | 23% | -7% | 91% (active) | 29.4% |
| O=C(O)C1C(C(=O)O)C23CC2(C(=O)O)C2(C(=O)O)CCC3=C3CCCC312 (stereo not given) | 3% | 100% (active) | 51.3% | -1% | 99% (active) | 55% | -7% | 100% (active) | 47.8% | -21% | 99% (active) | 19.4% | 5% | 99% (active) | 85.3% (active) | -3% | 100% (active) | 67.8% |
| O=C1N[C@H]2[C@H](CS[C@H]2CCCCC(=O)N(CCP(c2ccccc2)c2ccccc2)CCP(c2ccccc2)c2ccccc2)N1 | 2% | 41% | 59.4% | 1% | 27% | 16.4% | 11% | 47% | -5.85% | 9% | 23% | -18.8% | 16% | 34% | 7.8% | -15% | 8% | -26.7% |
| CC([N+](=O)[O-])C1(O)C(=O)c2cccc3cccc1c23 (stereo not given) | -7% | 55% | 64.2% | 0% | 100% (active) | 58.5% | 11% | 96% (active) | 42.2% | 4% | 42% | 76.7% (active) | 14% | 91% (active) | 68.8% | 26% | 86% (active) | 74.5% (active) |
| O=c1c(NO)c([N+](=O)[O-])cnn1-c1ccccc1 | 25% | 51% | 14.5% | 8% | 18% | 2.4% | -7% | -2% | 29.4% | 13% | 31% | 34.4% | -2% | 28% | -3.6% | -23% | -5% | -0.5% |
| Oc1ccc(-c2ccccc2)cc1Br | 14% | 99% (active) | 99.4% (active) | 3% | 100% (active) | 99.7% (active) | 1% | 99% (active) | 99.5% (active) | -9% | 99% (active) | 98.5% (active) | -3% | 99% (active) | 99.5% (active) | 9% | 99% (active) | 99.5% (active) |
